Measurements reported in PubChem BioAssay (NCATS).
Records with an inconclusive call do not appear. Active and inactive are the calls of the source. Unless noted, the call rests on the fitted dose curve; in most records, active means well fitted cell-killing curve with a large enough effect; inconclusive means small, poorly fitted or top-dose-only effect, or effect the other way; inactive means no such curve, though single readings can be large or run the other way.

Experiments:
[1] = Quantitative High-Throughput drug screen in 47 multiple myeloma cell lines against the NCATS MIPE library collection: L363_DSMZ cell viability assay (AID 1918984); further: nearly all actives have a fitted effect of over 40% in size; further: potency means the concentration at half of the fitted maximal effect
Outline: (§1)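 500 cells/well per myeloma line exposed to pinned MIPE 4.0 compounds for 48 h at 37 °C, 5% CO2. Viability read as ATP by CellTiter-Glo luminescence, normalised to DMSO-only (100%) and media-only (0%) wells.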

[2] = Quantitative High-Throughput drug screen in 47 multiple myeloma cell lines against the NCATS MIPE library collection: KMS34_JCRB cell viability assay (AID 1918985); further: nearly all actives have a fitted effect of over 40% in size; further: potency means the concentration at half of the fitted maximal effect
Outline: as §1

[3] = Quantitative High-Throughput drug screen in 47 multiple myeloma cell lines against the NCATS MIPE library collection: OCIMY7_PLB cell viability assay (AID 1918987); further: nearly all actives have a fitted effect of over 65% in size; further: potency means the concentration at half of the fitted maximal effect
Outline: as §1

[4] = Quantitative High-Throughput drug screen in 47 multiple myeloma cell lines against the NCATS MIPE library collection: OCIMY5_PLB cell viability assay (AID 1918988); further: nearly all actives have a fitted effect of over 65% in size; further: potency means the concentration at half of the fitted maximal effect
Outline: as §1

[5] = Quantitative High-Throughput drug screen in 47 multiple myeloma cell lines against the NCATS MIPE library collection: OPM1_PLB cell viability assay (AID 1918989); further: nearly all actives have a fitted effect of over 40% in size; further: potency means the concentration at half of the fitted maximal effect
Outline: as §1

[6] = Quantitative High-Throughput drug screen in 47 multiple myeloma cell lines against the NCATS MIPE library collection: SKMM1_PLB cell viability assay (AID 1919863); details: SKMM1 myeloma viability, CellTiter-Glo ATP, 48 h; viability: stronger effect = lower value; further: potency means the concentration at half of the fitted maximal effect; nearly all actives have a fitted effect of over 35% in size
Outline: as §1

[7] = Quantitative High-Throughput drug screen in 47 multiple myeloma cell lines against the NCATS MIPE library collection: U266_ATCC cell viability assay (AID 1919864); further: nearly all actives have a fitted effect of over 35% in size; further: potency means the concentration at half of the fitted maximal effect
Outline: as §1

[8] = Quantitative High-Throughput drug screen in 47 multiple myeloma cell lines against the NCATS MIPE library collection: XG1_PLB cell viability assay (AID 1919866); further: nearly all actives have a fitted effect of over 35% in size; further: potency means the concentration at half of the fitted maximal effect
Outline: as §1

[9] = Quantitative High-Throughput drug screen in 47 multiple myeloma cell lines against the NCATS MIPE library collection: VP6_DJ cell viability assay (AID 1919867); further: nearly all actives have a fitted effect of over 40% in size; further: potency means the concentration at half of the fitted maximal effect
Outline: as §1

[10] = Quantitative High-Throughput drug screen in 47 multiple myeloma cell lines against the NCATS MIPE library collection: PE2_PLB cell viability assay (AID 1919869); further: nearly all actives have a fitted effect of over 35% in size; further: potency means the concentration at half of the fitted maximal effect
Outline: as §1

[11] = Quantitative High-Throughput drug screen in 47 multiple myeloma cell lines against the NCATS MIPE library collection: RPMI8226_ATCC cell viability assay (AID 1919871); further: nearly all actives have a fitted effect of over 30% in size; further: potency means the concentration at half of the fitted maximal effect
Outline: as §1

[12] = Quantitative High-Throughput drug screen in 47 multiple myeloma cell lines against the NCATS MIPE library collection: KMS11_JCRBsus cell viability assay (AID 1919873); further: nearly all actives have a fitted effect of over 50% in size; further: potency means the concentration at half of the fitted maximal effect
Outline: as §1

[13] = Quantitative High-Throughput drug screen in 47 multiple myeloma cell lines against the NCATS MIPE library collection: KMS28BM_JCRB cell viability assay (AID 1919874); further: nearly all actives have a fitted effect of over 35% in size; further: potency means the concentration at half of the fitted maximal effect
Outline: as §1

[14] = qHTS drug screen for cell cycle checkpoint inhibitors in PARPi-resistant BRCA-mutant ovarian cancer cell lines. (AID 1963452; calls by dose curve; further: potency means the concentration at half of the fitted maximal effect); details: PEO1/OlaR viability, CellTiter-Glo luminescence, 96 h; for Z-AUC: stronger effect = lower value
Outline: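 PEO1, PEO4 and PEO1/OlaR ovarian cancer cells, 600 per well, exposed 96 h at 37C to a dilution series. Viability read by CellTiter-Glo luminescence, normalized to DMSO and empty wells; activity summarized as Z-AUC.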

[15] = Quantitative High-Throughput drug screen in 47 multiple myeloma cell lines against the NCATS MIPE library collection: XG6_PLB cell viability assay (AID 1919865); further: nearly all actives have a fitted effect of over 40% in size; further: potency means the concentration at half of the fitted maximal effect
Outline: as §1

[16] = Quantitative High-Throughput drug screen in 47 multiple myeloma cell lines against the NCATS MIPE library collection: UTMC2_PLB cell viability assay (AID 1919868); details: CellTiter-Glo ATP luminescence, 48 h; viability (% of DMSO control): at 45.8 µM (top of the series) unless noted; further: nearly all actives have a fitted effect of over 55% in size; further: potency means the concentration at half of the fitted maximal effect
Outline: as §1

[17] = Quantitative High-Throughput drug screen in 47 multiple myeloma cell lines against the NCATS MIPE library collection: PCM6_Riken cell viability assay (AID 1919870); further: potency means the concentration at half of the fitted maximal effect; nearly all actives have a fitted effect of over 30% in size
Outline: as §1

[18] = Quantitative High-Throughput drug screen in 47 multiple myeloma cell lines against the NCATS MIPE library collection: OPM2_DSMZ cell viability assay (AID 1919872); further: nearly all actives have a fitted effect of over 30% in size; further: potency means the concentration at half of the fitted maximal effect
Outline: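 Myeloma cell lines, 500 cells per well, exposed to MIPE 4.0 library compounds for 48 h at 37C, 5% CO2. Viability from ATP by CellTiter-Glo luminescence; normalised to DMSO (100%) and media-only (0%) wells.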

[19] = qHTS for identification of novel therapeutic agents for treatment of microphthalmiaassociated transcription factor (MiT) renal cell carcinoma (RCC) (AID 1963991); details: CellTiter-Glo, 48 h, stronger effect = lower value
Outline: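 Three TFE3-fusion RCC cell lines (UOK109, UOK124, UOK145), 500 cells/well, were exposed to the 1912-compound MIPE 4.0 library for 48 hours at 37 C. Viability was read by CellTiter-Glo luminescence, normalised to DMSO (100%) and empty wells (0%), with 11-concentration curve fits.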

[20] = measured here: PEO1 parental Z-AUC

COc1cc(C(=O)N2CCC(N3CCN(C)CC3)CC2)ccc1Nc1ncc2c(n1)N(C)c1ccccc1C(=O)N2C
-0.239: Z-AUC [14, 20]
inactive: Z-AUC [14] -0.667
-1.55: Z-AUC ([14]; measured here: PEO4 Z-AUC)
active: Potency [1] 4690 nM | Potency [2] 2640 nM | Potency [3] 2960 nM | Potency [4] 2090 nM | Potency [5] 1870 nM | Potency [6] 5900 nM | Potency [7] 2090 nM | Potency [8] 2640 nM | Potency [9] 1180 nM | Potency [10] 5260 nM | Potency [11] 10500 nM | Potency [12] 1660 nM | Potency [13] 3320 nM

CC(C)(C)c1cnc(CSc2cnc(NC(=O)C3CCNCC3)s2)o1
inactive: Z-AUC [14] -0.758
active: Potency [1] 166 nM | Potency [2] 296 nM | Potency [3] 2350 nM | Potency [4] 74.3 nM | Potency [6] 264 nM | Potency [7] 118 nM | Potency [15] 209 nM | Potency [8] 296 nM | Potency [9] 148 nM | Potency [16] 187 nM | Potency [10] 296 nM | Potency [17] 83.3 nM | Potency [11] 332 nM | Potency [18] 235 nM | Potency [12] 132 nM | Potency [13] 148 nM
-0.895: Z-AUC ([14]; measured here: PEO4 Z-AUC)
-1.2: Z-AUC [14, 20]

CCOc1ccccc1OCCNC(C)Cc1ccc(OC)c(S(N)(=O)=O)c1 (stereo unspecified)
inactive: Potency [1] | Potency [2] | Potency [3] | Potency [4] | Potency [5] | Potency [7] | Potency [15] | Potency [8] | Potency [9] | Potency [16] | Potency [10] | Potency [11] | Potency [18] | Potency [12]
2.03: z-score ([19]; TFE3-RCC viability, measured here: UOK145 Z-AUC)
-0.0547: z-score ([19]; TFE3-RCC UOK109 viability, measured here: UOK109 Z-AUC)
0.341: z-score ([19]; TFE3-RCC viability, measured here: UOK124 Z-AUC)

C#Cc1cccc(Nc2ncnc3cc(OC)c(OCCCCCCC(=O)NO)cc23)c1
-1.32: Z-AUC ([14]; measured here: PEO4 Z-AUC)
active: Potency [1] 52.6 nM | Potency [2] 1050 nM | Potency [3] 148 nM | Potency [4] 5.3 nM | Potency [5] 264 nM | Potency [6] 418 nM | Potency [7] 105 nM | Potency [8] 74.3 nM | Potency [9] 296 nM | Potency [16] 18.7 nM | Potency [10] 93.5 nM | Potency [17] 187 nM | Potency [11] 1870 nM | Potency [13] 33.2 nM | Potency [14] 616 nM
-1.22: Z-AUC [14, 20]

Cc1cnc(-c2cnc(NCCNc3ccc(C#N)cn3)nc2-c2ccc(Cl)cc2Cl)[nH]1
inactive: Potency [1] | Z-AUC [14] 1.35
0.904: Z-AUC [14, 20]
active: Potency [2] 5900 nM | Potency [3] 4180 nM | Potency [4] 20900 nM | Potency [9] 10500 nM | Potency [16] 13200 nM | Potency [10] 23500 nM | Potency [17] 13200 nM
0.844: Z-AUC ([14]; measured here: PEO4 Z-AUC)

CC1(O)CC(c2nc(-c3ccc4ccc(-c5ccccc5)nc4c3)c3c(N)nccn23)C1 (stereo unspecified)
inactive: Z-AUC [14] -2.04
-1.72: Z-AUC ([14]; measured here: PEO4 Z-AUC)
-0.993: Z-AUC [14, 20]
active: Potency [1] 662 nM | Potency [2] 590 nM | Potency [3] 209 nM | Potency [4] 235 nM | Potency [5] 18700 nM | Potency [15] 5260 nM | Potency [8] 5900 nM | Potency [9] 166 nM | Potency [16] 166 nM | Potency [10] 1660 nM | Potency [17] 14800 nM | Potency [11] 235 nM | Potency [18] 18700 nM | Potency [12] 187 nM | Potency [13] 148 nM

COCCOc1ccc2c(c1)ncn2-c1ccc2cccc(N3CCC(N)CC3)c2n1
active: Potency [1] 187 nM | Potency [2] 372 nM | Potency [3] 469 nM | Potency [4] 235 nM | Potency [5] 93.5 nM | Potency [6] 23500 nM | Potency [15] 372 nM | Potency [8] 132 nM | Potency [10] 372 nM | Potency [11] 26400 nM | Potency [18] 1870 nM | Potency [12] 5260 nM | Potency [13] 16600 nM

CNC(=O)c1ccc(N2C(=S)N(c3cnc(C#N)c(C(F)(F)F)c3)C(=O)C23CCC3)cc1F
active: Potency [1] 7430 nM | Potency [3] 526 nM | Potency [4] 118 nM | Potency [5] 2640 nM | Potency [7] 662 nM | Potency [15] 93.5 nM | Potency [8] 264 nM | Potency [9] 1050 nM | Potency [16] 3320 nM | Potency [10] 1050 nM | Potency [17] 833 nM
inactive: Potency [2] | Potency [12] | Potency [13]

Nc1ncnc2c1c(-c1cccc(OCc3ccccc3)c1)cn2C1CC(CN2CCCC2)C1 (stereo unspecified)
inactive: Z-AUC [14] -0.938
-0.783: Z-AUC [14, 20]
active: Potency [1] 332 nM | Potency [2] 11800 nM | Potency [3] 1480 nM | Potency [4] 7430 nM | Potency [6] 20900 nM | Potency [7] 16600 nM | Potency [15] 5260 nM | Potency [8] 8330 nM | Potency [9] 743 nM | Potency [16] 66.2 nM | Potency [10] 1660 nM | Potency [17] 7430 nM | Potency [11] 2960 nM | Potency [18] 14800 nM | Potency [12] 372 nM | Potency [13] 526 nM
-1.2: Z-AUC ([14]; measured here: PEO4 Z-AUC)

CCCCOc1c(C(=O)c2c(F)cc(C)cc2F)cnc2n[nH]cc12
0.585: Z-AUC [14, 20]
active: Potency [1] 3320 nM | Potency [2] 2350 nM | Potency [3] 4180 nM | Potency [4] 4180 nM | Potency [6] 5260 nM | Potency [7] 13200 nM | Potency [15] 2350 nM | Potency [8] 2960 nM | Potency [16] 3320 nM | Potency [10] 3720 nM | Potency [17] 2640 nM | Potency [11] 5900 nM | Potency [12] 2640 nM | Potency [13] 2960 nM
-0.136: Z-AUC ([14]; measured here: PEO4 Z-AUC)
inactive: Z-AUC [14] 0.41
